MK inhibit: S. pneumoniae MK inhibitors, primary screen, biochemical, PK/LDH-coupled NADH absorbance; 65,000 tested, 0.48% active; AID 555, 2006; purified MK, PK/LDH-coupled NADH absorbance 340 nm; mevalonate kinase [Streptococcus pneumoniae D39]; inhibition, % at 10 µM;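 active means ranked among the strongest by inhibition in the single 10 µM screen, a fixed top-ranked set picked for dose follow-up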
PMK inhibit: S. pneumoniae PMK inhibitors, primary screen, biochemical, mevalonate pathway, pilot trial included. purified PMK, PK/LDH-coupled NADH absorbance 340 nm. phosphomevalonate kinase (Streptococcus pneumoniae D39). AID 539, 2006. 65,000 tested, 0.49% active. inhibition, % at 10 µM;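 active means top-ranked compounds by inhibition in the single 10 µM screen, taking a fixed number of the strongest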;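 further: 0% = full reaction with DMSO carrier and 100% = background rate without enzyme reaction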
Spn DPM-DC inh: S. pneumoniae DPM-DC inhibitors, primary screen, biochemical, PK/LDH-coupled NADH fluorescence; diphosphomevalonate decarboxylase (Streptococcus pneumoniae D39); purified DPM-DC; calls only at 10 µM; 65,000 tested, 0.49% active;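 active means the 320 compounds with the highest percent inhibition in the single-dose primary screen, excluding strongly autofluorescent ones, cut at about 32% in these data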;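 further: kinetic rate of NADH fluorescence loss reporting ADP formed by the decarboxylase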
A340 absorber: compound light absorbance at 340 nm, profiling panel, artefact control, biochemical, MLSMR library, data from PS, PMK, MK assays; fold change at 10 µM; compound absorbance at 340 nm, fold over control; 65,000 tested, under 10 active; AID 708, 2007;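 active means at 10 µM dose, initial 340 nm absorbance at least 2 fold that of control wells; inactive means change under 2 fold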;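 further: initial absorbance extrapolated from kinetic A340 decline of NADH oxidation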
Autofluor 339: intrinsic fluorescence of library compounds, ex339/em460 – biochemical, MLSMR library, data from DPM-DC assay, artefact control, profiling panel; 65,000 tested, 5.5% active; AID 709, 2007; fluorescence fold increase at 10 µM; compound autofluorescence, ex339/em460 nm, NADH buffer; stronger effect = higher value; 1 = no-compound wells, NADH background;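 active means at 10 µM, mean starting fluorescence two-fold or more over control wells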;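 further: signal is the first read of a kinetic run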
NADH coupling: inhibitors of PK/LDH coupling enzymes, profiling panel, artefact control, biochemical, MLSMR library. 65,000 tested, 0.02% active. IC50, µM (series often up to 10 µM), without a hit: top-dose inhibition. AID 774, 2007. coupled PK/LDH NADH assays, four targets;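 active means single-dose screening hits from any of four coupled enzyme assays that gave an IC50 when retested across doses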;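 further: the DPM-DC format reads NADH fluorescence rather than 340 nm absorbance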
* = called active by the depositor; [ ] = dose if it differs, or a comment. The list is not random: actives were taken first. Their share in the collection is about 6.8%.

CC(C)Cc1nc(N2CCN(C(=O)c3ccco3)CC2)c(C#N)c2c1CCC2 was read as MK inhibit 10, PMK inhibit 0, Spn DPM-DC inh inactive, A340 absorber 1, Autofluor 339 1.7 and NADH coupling 5%.
`CCOC(=O)C1CCN(c2nc(-c3ccccc3)nc3c2oc2ccccc23)CC1` gave MK inhibit 7, PMK inhibit 10, Spn DPM-DC inh inactive, A340 absorber 1, Autofluor 339 2.1* and NADH coupling 6%.
`N#Cc1c(N)nc2c(c1-c1ccncc1)CCCCCC2` gave MK inhibit 8, PMK inhibit 9, Spn DPM-DC inh inactive, A340 absorber 1.1, Autofluor 339 2.1* and NADH coupling 9%.
For CC(=O)Nc1cc2nn(-c3ccccc3)nc2cc1Cl the results were MK inhibit 11, PMK inhibit 0, A340 absorber 1.1, Autofluor 339 2.3* and NADH coupling 6%.
Fc1ccc(-c2nnc3ccc(N4CCc5ccccc5C4)nn23)cc1 was read as MK inhibit 7, PMK inhibit 10, Spn DPM-DC inh inactive, A340 absorber 1.1, Autofluor 339 1.6 and NADH coupling 12%.
`O=c1cccccc1NCc1ccccc1` gave MK inhibit 5, PMK inhibit 1, Spn DPM-DC inh active, A340 absorber 1.1, Autofluor 339 1.1 and NADH coupling 13%.
For Cc1ccccc1-c1nc2cc(N)ccc2o1 the results were MK inhibit 9, PMK inhibit 11, Spn DPM-DC inh active, A340 absorber 1, Autofluor 339 3.1* and NADH coupling 18%.
CCOC(=O)c1sc2nc(CC(=O)OC)nc(NCC(=O)OC)c2c1C was read as MK inhibit 9, PMK inhibit 14, A340 absorber 1.1, Autofluor 339 3.7* and NADH coupling 12%.
Screening Cc1ccc(S(=O)(=O)c2cc3c(=O)n4cc(C)ccc4nc3n(CC3CCCO3)c2=N)cc1 (stereo not given) returned MK inhibit 9, PMK inhibit 1, Spn DPM-DC inh inactive, A340 absorber 1.1, Autofluor 339 2.1* and NADH coupling 8%.
For COc1ccccc1NC(=O)C1CCCCC1 the results were MK inhibit 1, PMK inhibit 0, Spn DPM-DC inh inactive, A340 absorber 1.1, Autofluor 339 1.1 and NADH coupling 0%.
Screening Nc1ccc2nc3n(c(=O)c2c1)CCC3 returned MK inhibit 6, PMK inhibit 12, A340 absorber 1.1, Autofluor 339 2.1* and NADH coupling 9%.
For CCN(CC)CCN(Cc1cc2cc3c(cc2[nH]c1=O)OCCO3)C(=O)NC1CCCCC1 the results were MK inhibit 8, PMK inhibit 16, A340 absorber 1.1, Autofluor 339 3.8* and NADH coupling 12%.
`CCCCCCOC(=O)Sc1nc2ccccc2o1` gave MK inhibit 2, PMK inhibit 0, Spn DPM-DC inh inactive, A340 absorber 1, Autofluor 339 1.1 and NADH coupling 1%.
Screening N#Cc1cc2c(nc1SCc1cccnc1)CCCCC2 returned MK inhibit 8, PMK inhibit 0, Spn DPM-DC inh inactive, A340 absorber 1.1, Autofluor 339 1.1 and NADH coupling 3%.
For COc1ccc(-c2nnc3ccc(SCC(=O)N4CCCC4)nn23)cc1 the results were MK inhibit 3, PMK inhibit 0, Spn DPM-DC inh inactive, A340 absorber 1.1, Autofluor 339 1.1 and NADH coupling 1%.
For CCN(CC)C(=O)C1CCN(Cc2ccc(Br)cc2)CC1 the results were MK inhibit 0, PMK inhibit 6, Spn DPM-DC inh inactive, A340 absorber 1.1, Autofluor 339 2.7* and NADH coupling 8%.
Screening Cc1cc(C)nc(NS(=O)(=O)c2ccc(NC(=O)c3ccc4c(c3)OCO4)cc2)n1 returned MK inhibit 3, PMK inhibit 9, Spn DPM-DC inh inactive, A340 absorber 1, Autofluor 339 1.1 and NADH coupling 4%.
For CC(C)Cc1cc(-c2ccco2)c(C#N)c(N)n1 the results were MK inhibit 7, PMK inhibit 10, A340 absorber 1.1, Autofluor 339 2.2* and NADH coupling 9%.
Screening Cc1nc2[nH]c(=O)c3c(n2n1)NC1=C(C(=O)CC(C)(C)C1)C3c1ccccc1 (stereo not given) returned MK inhibit 0, PMK inhibit 0, A340 absorber 1.1, Autofluor 339 4* and NADH coupling 0%.
Screening COc1ccc([C@@H]2Sc3ccccc3N(CCN(C)C)C(=O)[C@@H]2OC(C)=O)cc1 returned MK inhibit 7, PMK inhibit 5, Spn DPM-DC inh inactive, A340 absorber 0.98, Autofluor 339 0.96 and NADH coupling 2%.
For COC(=O)c1cc(Cc2ccc(N)c(C(=O)OC)c2)ccc1N the results were MK inhibit 4, PMK inhibit 5, A340 absorber 1.1, Autofluor 339 2.1* and NADH coupling 5%.
Cc1cccn2c(=O)c3cc(C(=O)Nc4ccc(N(C)C)cc4)n(C)c3nc12 was read as MK inhibit 5, PMK inhibit 7, Spn DPM-DC inh inactive, A340 absorber 1.1, Autofluor 339 1.3 and NADH coupling 4%.
COC(=O)c1ccccc1NC1OC(=O)c2ccccc21 (stereo not given) was read as MK inhibit 0, PMK inhibit 8, Spn DPM-DC inh inactive, A340 absorber 1.1, Autofluor 339 3* and NADH coupling 12%.
Screening CCCc1cc(-c2ccc(O)c(OCC)c2)c(C#N)c(N)n1 returned MK inhibit 9, PMK inhibit 0, Spn DPM-DC inh inactive, A340 absorber 1.1, Autofluor 339 1.7 and NADH coupling 4%.
Cc1cccn2c(=O)c(C=Nc3ccc(Cl)cc3)c(NCCO)nc12 was read as MK inhibit 1, PMK inhibit 11, Spn DPM-DC inh inactive, A340 absorber 1.1, Autofluor 339 2.7* and NADH coupling 10%.
Screening CCOc1ccc(N2CC(C(=O)OC)CC2=O)cc1 (stereo not given) returned MK inhibit 8, PMK inhibit 0, Spn DPM-DC inh active, A340 absorber 1.1, Autofluor 339 0.58 and NADH coupling 16%.

Assay outcomes (PubChem BioAssay)
